Common to all, as to assay: DAPPL (digital affinity profiling via proximity ligation, sequencing); 10 mM Tris-HCl pH 7.5, 50 mM NaCl, 1 mM DTT, 4% glycerol, room temperature, 30 min; GST-TFs on glutathione beads, 16-mer random dsDNA library, 0.1% formaldehyde crosslink after washing; high values mean tight binding
Common to all, as to conditions: protein: recombinant; tags: N-terminal GST; dsDNA, one strand shown

The target of one assay is T1, FLI1 (Homo sapiens, UniProt Q01543 1-452).
T1 sequence: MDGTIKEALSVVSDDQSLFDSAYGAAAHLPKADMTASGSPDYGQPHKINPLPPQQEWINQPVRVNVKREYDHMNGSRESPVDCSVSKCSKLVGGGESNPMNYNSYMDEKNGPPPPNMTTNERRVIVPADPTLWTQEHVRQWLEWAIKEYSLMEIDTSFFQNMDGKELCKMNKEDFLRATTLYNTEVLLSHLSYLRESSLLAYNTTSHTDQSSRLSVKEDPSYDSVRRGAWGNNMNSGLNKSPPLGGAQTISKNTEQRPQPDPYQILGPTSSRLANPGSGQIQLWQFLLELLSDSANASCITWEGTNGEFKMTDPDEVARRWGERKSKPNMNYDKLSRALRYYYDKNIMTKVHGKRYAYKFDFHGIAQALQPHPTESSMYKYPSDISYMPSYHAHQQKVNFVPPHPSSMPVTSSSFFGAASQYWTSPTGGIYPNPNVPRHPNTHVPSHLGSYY
The method, boiled down:
(§1)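 Binding signal is defined as a hexamer's read frequency for one factor over its frequency for the tag-only sample. To obtain reads, GST-fused human transcription factors were expressed in yeast, captured on glutathione beads, barcoded with DNA and pooled with that sample. Pools met 200 nmole of a 16-mer random double-stranded DNA library in Tris/NaCl/DTT/glycerol buffer for 30 min at room temperature before washing, 0.1% formaldehyde crosslinking, proximity ligation (BsaI/T4 ligase, 1 h, 37 °C), PCR and Illumina NextSeq500 sequencing.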

A further assay addresses T2, ELK1 (Homo sapiens, UniProt P19419 1-428).
T2 sequence: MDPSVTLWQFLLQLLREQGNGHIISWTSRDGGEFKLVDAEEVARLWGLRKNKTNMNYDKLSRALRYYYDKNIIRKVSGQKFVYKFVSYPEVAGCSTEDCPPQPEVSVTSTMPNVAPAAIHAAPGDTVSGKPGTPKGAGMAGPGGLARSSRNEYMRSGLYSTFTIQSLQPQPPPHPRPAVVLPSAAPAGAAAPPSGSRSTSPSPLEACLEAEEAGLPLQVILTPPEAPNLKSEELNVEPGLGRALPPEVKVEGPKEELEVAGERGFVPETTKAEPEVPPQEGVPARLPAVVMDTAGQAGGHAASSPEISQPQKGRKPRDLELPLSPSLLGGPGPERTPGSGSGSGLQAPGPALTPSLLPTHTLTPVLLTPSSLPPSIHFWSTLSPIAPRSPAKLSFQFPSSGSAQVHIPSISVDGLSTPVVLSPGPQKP
The method, boiled down:
as §1

Another assay addresses T3, GABPA (Homo sapiens, UniProt Q06546 1-454).
T3 sequence: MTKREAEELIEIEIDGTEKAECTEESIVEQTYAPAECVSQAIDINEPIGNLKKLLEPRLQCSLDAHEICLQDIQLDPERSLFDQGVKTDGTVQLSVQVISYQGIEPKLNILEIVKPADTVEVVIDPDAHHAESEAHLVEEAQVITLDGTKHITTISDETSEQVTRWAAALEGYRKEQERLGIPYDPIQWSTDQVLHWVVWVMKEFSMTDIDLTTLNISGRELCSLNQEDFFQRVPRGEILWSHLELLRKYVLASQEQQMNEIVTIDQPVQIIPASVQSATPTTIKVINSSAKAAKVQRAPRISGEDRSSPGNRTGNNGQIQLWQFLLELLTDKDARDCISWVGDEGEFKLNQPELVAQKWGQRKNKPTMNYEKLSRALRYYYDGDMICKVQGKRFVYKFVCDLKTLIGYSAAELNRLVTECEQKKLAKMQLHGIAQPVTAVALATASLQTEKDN
The method, boiled down: as §1

For another assay, the target named is T4, ERG (Homo sapiens, UniProt P11308 1-479).
T4 sequence: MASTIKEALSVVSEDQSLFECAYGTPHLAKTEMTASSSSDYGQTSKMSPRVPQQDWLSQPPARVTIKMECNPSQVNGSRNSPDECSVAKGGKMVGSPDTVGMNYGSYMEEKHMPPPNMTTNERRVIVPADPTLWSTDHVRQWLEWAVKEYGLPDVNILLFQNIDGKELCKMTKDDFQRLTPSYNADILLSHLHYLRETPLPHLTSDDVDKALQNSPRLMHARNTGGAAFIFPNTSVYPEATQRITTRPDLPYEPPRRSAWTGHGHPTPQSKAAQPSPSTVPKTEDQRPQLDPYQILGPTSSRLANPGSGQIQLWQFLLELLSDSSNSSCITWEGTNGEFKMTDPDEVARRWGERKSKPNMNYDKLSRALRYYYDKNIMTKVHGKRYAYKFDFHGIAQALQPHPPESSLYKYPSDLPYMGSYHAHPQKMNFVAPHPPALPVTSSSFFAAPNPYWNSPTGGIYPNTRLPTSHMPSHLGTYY
Summed up:
as §1

For another assay, the target named is ELF1 (Homo sapiens, UniProt P32519 1-619). Summed up: as §1
Sequence of ELF1 (P32519 whole entry): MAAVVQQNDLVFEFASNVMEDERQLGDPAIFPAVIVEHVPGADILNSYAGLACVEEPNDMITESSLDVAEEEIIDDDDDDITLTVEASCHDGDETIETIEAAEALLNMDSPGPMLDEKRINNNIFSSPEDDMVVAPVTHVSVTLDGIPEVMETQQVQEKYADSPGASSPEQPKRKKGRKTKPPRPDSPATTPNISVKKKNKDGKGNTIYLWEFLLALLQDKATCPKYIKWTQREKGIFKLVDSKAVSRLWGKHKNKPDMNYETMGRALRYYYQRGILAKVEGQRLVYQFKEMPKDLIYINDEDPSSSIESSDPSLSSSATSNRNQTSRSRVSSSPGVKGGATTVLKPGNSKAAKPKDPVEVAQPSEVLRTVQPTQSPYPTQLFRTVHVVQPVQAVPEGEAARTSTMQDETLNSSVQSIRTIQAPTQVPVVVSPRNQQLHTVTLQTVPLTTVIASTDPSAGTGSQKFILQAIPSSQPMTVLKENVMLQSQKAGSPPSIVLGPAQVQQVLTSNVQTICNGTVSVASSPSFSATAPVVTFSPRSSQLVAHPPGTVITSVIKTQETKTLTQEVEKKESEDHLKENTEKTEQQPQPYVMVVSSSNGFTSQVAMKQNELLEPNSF
Another assay has as its target T5, EHF (Homo sapiens, UniProt Q9NZC4 1-300).
T5 sequence: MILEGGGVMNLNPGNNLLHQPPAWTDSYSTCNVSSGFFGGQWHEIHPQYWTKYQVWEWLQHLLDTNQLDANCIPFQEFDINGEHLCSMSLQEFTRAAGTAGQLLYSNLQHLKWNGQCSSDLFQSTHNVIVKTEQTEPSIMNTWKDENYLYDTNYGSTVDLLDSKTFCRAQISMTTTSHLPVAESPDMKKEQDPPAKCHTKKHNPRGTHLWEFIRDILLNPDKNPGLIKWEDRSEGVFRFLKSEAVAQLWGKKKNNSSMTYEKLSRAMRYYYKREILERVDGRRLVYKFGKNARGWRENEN
Summed up:
as §1

In a further assay the target is SPI1 (Homo sapiens, UniProt P17947 1-270). Summed up:
as §1

A further assay deals with SPIB (Homo sapiens, UniProt Q01892 1-262). The method, boiled down: as §1
Sequence of SPIB (Q01892 whole entry): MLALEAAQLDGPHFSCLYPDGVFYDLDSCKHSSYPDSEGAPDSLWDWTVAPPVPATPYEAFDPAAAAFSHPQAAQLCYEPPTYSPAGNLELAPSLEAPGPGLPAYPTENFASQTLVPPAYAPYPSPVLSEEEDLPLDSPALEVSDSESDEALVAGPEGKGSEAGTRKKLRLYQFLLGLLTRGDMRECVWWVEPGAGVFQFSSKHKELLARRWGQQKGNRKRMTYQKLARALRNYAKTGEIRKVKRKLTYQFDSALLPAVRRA
In the next assay the target is T6, ELK3 (Homo sapiens, UniProt P41970 1-407).
T6 sequence: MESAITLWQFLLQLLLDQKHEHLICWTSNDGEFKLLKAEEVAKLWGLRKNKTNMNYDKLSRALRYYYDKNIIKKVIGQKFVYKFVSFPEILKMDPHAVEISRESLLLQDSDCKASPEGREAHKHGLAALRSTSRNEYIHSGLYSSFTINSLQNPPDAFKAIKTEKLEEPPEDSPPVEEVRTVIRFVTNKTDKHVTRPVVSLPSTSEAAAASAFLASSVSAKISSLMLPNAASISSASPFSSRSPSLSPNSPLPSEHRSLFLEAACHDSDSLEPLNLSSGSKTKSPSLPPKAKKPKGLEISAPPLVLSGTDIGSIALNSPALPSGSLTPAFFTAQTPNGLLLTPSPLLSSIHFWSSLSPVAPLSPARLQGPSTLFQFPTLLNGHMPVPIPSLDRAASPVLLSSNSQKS
The method, boiled down:
as §1

In the next assay the target is T7, FEV (Homo sapiens, UniProt Q99581 1-238).
T7 sequence: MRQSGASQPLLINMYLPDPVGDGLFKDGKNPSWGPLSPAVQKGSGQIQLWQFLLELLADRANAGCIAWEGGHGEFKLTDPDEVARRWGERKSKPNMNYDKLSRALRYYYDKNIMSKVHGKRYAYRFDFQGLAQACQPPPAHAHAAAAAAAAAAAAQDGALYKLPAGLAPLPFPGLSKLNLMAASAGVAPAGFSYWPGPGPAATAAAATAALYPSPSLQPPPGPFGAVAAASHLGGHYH
Summed up: as §1

Another assay has as its target ETV5 (Homo sapiens, UniProt P41161 1-510). The method, boiled down: as §1
A further assay addresses T8, SPIC (Homo sapiens, UniProt Q8N5J4 1-248).
T8 sequence: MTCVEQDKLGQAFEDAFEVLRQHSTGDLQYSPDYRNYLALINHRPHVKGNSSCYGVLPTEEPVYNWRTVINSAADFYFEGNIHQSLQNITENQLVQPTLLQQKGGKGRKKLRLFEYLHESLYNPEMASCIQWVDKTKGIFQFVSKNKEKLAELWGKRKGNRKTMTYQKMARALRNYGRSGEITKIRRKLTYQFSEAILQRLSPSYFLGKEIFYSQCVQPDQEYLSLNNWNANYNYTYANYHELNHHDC
The method, boiled down: as §1

The target of a further assay is ELF4 (Homo sapiens, UniProt Q99607 1-663). Summed up: as §1
Sequence of ELF4 (Q99607 whole entry): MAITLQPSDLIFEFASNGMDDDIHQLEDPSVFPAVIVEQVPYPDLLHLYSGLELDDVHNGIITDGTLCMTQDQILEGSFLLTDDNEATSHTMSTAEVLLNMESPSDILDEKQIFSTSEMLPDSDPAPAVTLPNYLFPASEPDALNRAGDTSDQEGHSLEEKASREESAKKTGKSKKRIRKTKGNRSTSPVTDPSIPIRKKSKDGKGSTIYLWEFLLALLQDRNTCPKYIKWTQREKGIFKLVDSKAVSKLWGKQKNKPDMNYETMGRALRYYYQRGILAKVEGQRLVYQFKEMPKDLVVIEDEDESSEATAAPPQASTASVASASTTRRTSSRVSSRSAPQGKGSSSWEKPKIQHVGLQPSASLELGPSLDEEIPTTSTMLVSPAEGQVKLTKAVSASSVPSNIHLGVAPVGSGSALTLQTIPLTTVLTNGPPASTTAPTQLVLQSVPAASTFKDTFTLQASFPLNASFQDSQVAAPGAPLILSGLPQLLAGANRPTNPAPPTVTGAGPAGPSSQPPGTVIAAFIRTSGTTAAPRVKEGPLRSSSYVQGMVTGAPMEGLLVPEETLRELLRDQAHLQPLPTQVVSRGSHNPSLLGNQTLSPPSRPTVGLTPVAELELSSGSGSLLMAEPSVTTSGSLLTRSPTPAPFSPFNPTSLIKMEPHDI
Another assay concerns the target T9, ELK4 (Homo sapiens, UniProt P28324-2 1-405).
T9 sequence: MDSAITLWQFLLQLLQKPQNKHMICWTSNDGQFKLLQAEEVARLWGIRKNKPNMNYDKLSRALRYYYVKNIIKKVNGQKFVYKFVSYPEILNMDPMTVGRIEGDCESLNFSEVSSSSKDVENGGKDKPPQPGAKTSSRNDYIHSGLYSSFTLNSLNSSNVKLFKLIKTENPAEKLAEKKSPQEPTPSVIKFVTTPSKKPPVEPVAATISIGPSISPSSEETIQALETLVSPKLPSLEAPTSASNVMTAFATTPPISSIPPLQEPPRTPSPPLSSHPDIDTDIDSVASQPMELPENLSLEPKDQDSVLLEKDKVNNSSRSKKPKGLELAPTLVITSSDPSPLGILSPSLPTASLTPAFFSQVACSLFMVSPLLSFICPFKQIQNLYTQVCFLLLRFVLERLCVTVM
The method, boiled down:
as §1

A further assay has as its target T10, ETV2 (Homo sapiens, UniProt O00321 1-342).
T10 sequence: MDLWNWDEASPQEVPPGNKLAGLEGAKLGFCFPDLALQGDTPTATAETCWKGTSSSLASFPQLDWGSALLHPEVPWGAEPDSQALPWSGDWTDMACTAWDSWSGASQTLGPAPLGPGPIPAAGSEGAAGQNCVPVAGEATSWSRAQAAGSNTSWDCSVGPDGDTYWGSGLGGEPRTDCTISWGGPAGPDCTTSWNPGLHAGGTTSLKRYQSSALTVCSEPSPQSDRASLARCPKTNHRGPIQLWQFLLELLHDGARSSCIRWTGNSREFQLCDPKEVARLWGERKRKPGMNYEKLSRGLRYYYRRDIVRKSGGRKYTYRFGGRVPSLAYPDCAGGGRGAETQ
Summed up: as §1

For a further assay, the target named is T11, ELF3 (Homo sapiens, UniProt P78545 1-371).
T11 sequence: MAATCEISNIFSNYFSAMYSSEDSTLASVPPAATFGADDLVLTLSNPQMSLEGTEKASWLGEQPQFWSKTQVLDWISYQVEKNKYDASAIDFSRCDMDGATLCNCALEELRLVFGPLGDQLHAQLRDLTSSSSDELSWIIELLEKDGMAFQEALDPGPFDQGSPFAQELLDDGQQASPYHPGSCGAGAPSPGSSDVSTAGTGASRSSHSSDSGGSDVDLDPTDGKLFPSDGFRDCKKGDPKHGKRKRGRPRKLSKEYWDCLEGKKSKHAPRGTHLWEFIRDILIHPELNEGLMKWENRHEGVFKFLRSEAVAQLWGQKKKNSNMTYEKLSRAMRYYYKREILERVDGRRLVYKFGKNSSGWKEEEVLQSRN
Summed up:
as §1

A further assay has as its target ETV1 (Homo sapiens, UniProt P50549 1-477). The method, boiled down: as §1

Sequence of ETV5 (P41161 whole entry): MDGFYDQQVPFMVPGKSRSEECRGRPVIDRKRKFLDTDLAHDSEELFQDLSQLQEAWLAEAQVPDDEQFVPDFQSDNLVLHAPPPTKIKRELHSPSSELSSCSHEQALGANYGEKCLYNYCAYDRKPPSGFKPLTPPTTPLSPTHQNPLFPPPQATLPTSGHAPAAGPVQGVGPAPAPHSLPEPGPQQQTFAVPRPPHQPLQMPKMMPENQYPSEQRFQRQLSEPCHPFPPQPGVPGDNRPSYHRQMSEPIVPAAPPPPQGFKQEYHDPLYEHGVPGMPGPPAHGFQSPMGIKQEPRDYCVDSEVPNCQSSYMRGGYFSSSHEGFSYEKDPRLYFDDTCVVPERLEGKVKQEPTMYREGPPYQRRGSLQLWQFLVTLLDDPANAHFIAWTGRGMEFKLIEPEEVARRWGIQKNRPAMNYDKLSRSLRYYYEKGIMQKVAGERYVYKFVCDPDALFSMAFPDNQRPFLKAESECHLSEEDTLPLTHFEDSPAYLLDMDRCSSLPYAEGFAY
Sequence of ETV1 (P50549 whole entry): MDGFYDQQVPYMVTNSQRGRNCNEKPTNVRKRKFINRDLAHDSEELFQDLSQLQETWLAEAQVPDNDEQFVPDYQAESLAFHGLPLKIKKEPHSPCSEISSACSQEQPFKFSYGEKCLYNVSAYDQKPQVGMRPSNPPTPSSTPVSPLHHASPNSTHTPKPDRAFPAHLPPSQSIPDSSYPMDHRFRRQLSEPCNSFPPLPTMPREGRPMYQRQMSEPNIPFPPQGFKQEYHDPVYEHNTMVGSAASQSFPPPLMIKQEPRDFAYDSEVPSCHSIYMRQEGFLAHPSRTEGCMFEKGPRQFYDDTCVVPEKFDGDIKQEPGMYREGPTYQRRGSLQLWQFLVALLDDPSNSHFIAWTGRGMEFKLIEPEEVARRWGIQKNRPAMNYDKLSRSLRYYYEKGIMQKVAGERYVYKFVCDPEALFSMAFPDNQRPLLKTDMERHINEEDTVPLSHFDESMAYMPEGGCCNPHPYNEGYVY

Turning to AACAGG, the binding signal in the assay with FLI1 is 1.2 fold enrichment (6-mer frequency, TF over GST control); with ELK1 it was 1.16 fold enrichment (6-mer frequency, TF over GST control); with GABPA, 1.13 fold enrichment (6-mer frequency, TF over GST control); in the assay with ERG, 1.23 fold enrichment (6-mer frequency, TF over GST control); with ELF1 it was 1.08 fold enrichment (6-mer frequency, TF over GST control); with EHF, 1.18 fold enrichment (6-mer frequency, TF over GST control). For the same sequence, the binding signal in the assay with SPI1 is 1.43 fold enrichment (6-mer frequency, TF over GST control); in the assay with SPIB, 1.16 fold enrichment (6-mer frequency, TF over GST control); in the assay with ELK3 it was 1.11 fold enrichment (6-mer frequency, TF over GST control); with FEV, 1.16 fold enrichment (6-mer frequency, TF over GST control); with ETV5, 1.27 fold enrichment (6-mer frequency, TF over GST control); with SPIC, 1.15 fold enrichment (6-mer frequency, TF over GST control). The binding signal was 1.08 fold enrichment (6-mer frequency, TF over GST control) in the assay with ELF4; 1.09 fold enrichment (6-mer frequency, TF over GST control) in the assay with ELK4; 1.03 fold enrichment (6-mer frequency, TF over GST control) with ETV2; 1.15 fold enrichment (6-mer frequency, TF over GST control) with ELF3; 1.18 fold enrichment (6-mer frequency, TF over GST control) with ETV1.

As for ACACAA, the binding signal is 1.14 fold enrichment (6-mer frequency, TF over GST control) in the assay with FLI1; 1.17 fold enrichment (6-mer frequency, TF over GST control) with ELK1; 1.12 fold enrichment (6-mer frequency, TF over GST control) with GABPA; 1.17 fold enrichment (6-mer frequency, TF over GST control) with ERG; 1.23 fold enrichment (6-mer frequency, TF over GST control) with ELF1; 1.21 fold enrichment (6-mer frequency, TF over GST control) with EHF. Besides, the binding signal with SPI1 is 1.17 fold enrichment (6-mer frequency, TF over GST control); with SPIB it was 1.21 fold enrichment (6-mer frequency, TF over GST control); with ELK3, 1.19 fold enrichment (6-mer frequency, TF over GST control); with FEV, 1.17 fold enrichment (6-mer frequency, TF over GST control); with ETV5 it was 1.19 fold enrichment (6-mer frequency, TF over GST control); with SPIC, 1.22 fold enrichment (6-mer frequency, TF over GST control). Moreover, the binding signal with ELF4 is 1.17 fold enrichment (6-mer frequency, TF over GST control); with ELK4 it was 1.05 fold enrichment (6-mer frequency, TF over GST control); in the assay with ETV2 it was 1.1 fold enrichment (6-mer frequency, TF over GST control); in the assay with ELF3, 1.11 fold enrichment (6-mer frequency, TF over GST control); in the assay with ETV1, 1.14 fold enrichment (6-mer frequency, TF over GST control).

Values taken from article PMC7862700, “An all-to-all approach to the identification of sequence-specific readers for epigenetic DNA modifications on cytosine”.
